Screens deposited in PubChem by several laboratories.
MITF TRPM1 HTS = activators of MITF-driven TRPM1 promoter activity in SK-MEL-5 cells; activation, % at 12.5 µM; 300,000 tested, 0.75% active; AID 588334; SK-MEL-5 TRPM1-promoter luciferase, 24 h; % of positive control, neutral wells = 0;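 active means mean activation of at least 80% with every replicate also reaching 80%; inconclusive means mean reaches 80% but some replicate falls short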;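 further: 0% = neutral control wells and 100% = parthenolide positive control wells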
esBAF inh = SWI/SNF esBAF complex inhibition; reporter increase, % at 12.5 µM; mouse ES cells, Bmi1-luciferase knock-in reporter, 24 h; 100% = twice the neutral-well signal; 350,000 tested, 2% active; in the data active means activation above about 40%; inconclusive means no clear call, values can overlap the other calls;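 further: 0% = median of the plate's neutral control wells and 100% = double that signal; a rise in the Bmi1 reporter signal indicates esBAF inhibition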
SMARCA2 act = increases SMARCA2 function in MMTV reporter cells. MG213 cells, MMTV-luciferase reporter, dexamethasone, overnight. activation, % at 9.1 µM. 370,000 tested, 1% active. AID 652017; in the data active means activation above about 7.8%;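 further: 0% = vehicle wells and 100% = reference activator wells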
MLL AF4-AF9 inh = inhibitors of human MLL-AF4/AF9 interaction | 350,000 tested, 0.47% active | inhibition, % at 10 µM | AlphaScreen, biotin-AF4 peptide binding to FLAG-AF9;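 active means every replicate reaching a set inhibition limit, whatever the replicate mean, cut at about 25% in these data; inconclusive means mean inhibition reaches that limit but some replicates miss it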;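 further: 0% = plate neutral control median and 100% = total signal loss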
Target sequence (P42568 whole entry, looked up): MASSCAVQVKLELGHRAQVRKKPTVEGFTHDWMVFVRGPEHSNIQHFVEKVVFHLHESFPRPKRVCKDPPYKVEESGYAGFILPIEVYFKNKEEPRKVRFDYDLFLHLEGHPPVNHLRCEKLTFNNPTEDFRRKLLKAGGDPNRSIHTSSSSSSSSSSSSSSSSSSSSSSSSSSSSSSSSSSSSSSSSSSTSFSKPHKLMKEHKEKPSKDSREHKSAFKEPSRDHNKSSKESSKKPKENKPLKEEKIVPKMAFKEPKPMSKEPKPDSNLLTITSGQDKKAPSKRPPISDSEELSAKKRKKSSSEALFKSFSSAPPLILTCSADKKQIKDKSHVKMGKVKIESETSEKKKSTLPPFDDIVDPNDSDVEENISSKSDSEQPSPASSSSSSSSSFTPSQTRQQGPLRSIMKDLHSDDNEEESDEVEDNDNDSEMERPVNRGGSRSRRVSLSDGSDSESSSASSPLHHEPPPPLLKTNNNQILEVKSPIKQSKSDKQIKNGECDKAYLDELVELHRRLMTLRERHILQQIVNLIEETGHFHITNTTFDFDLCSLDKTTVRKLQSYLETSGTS
FGF22 binding = shifts melting point of recombinant human FGF22; recombinant FGF22 thermal shift, SYPRO orange fluorescence; percent of sucrose octasulfate shift, DMSO zero; 340,000 tested, 1.5% active; AID 651658; activity (Tm shift, normalised), % at 9.99 µM;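 active means mean Tm shift, scaled 0 neutral to 100 positive control, at about 1.3% or above, every replicate too, limit read from the data; inconclusive means no clear call, values can overlap the other calls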
Wnt bcat act = activators of Wnt/beta-catenin signaling; Wnt/beta-catenin reporter cell assay, activator, plate reader; AID 743398; activation, % at 9.35 µM; 300,000 tested, 1.2% active; in the data active means activation above about 30%, passing the limit was not always enough; inconclusive means no clear call, values can overlap the other calls;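 further: 0% = neutral control wells and 100% = positive control wells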
The depositor's hits bear a star. A selection: hits, their analogues and other compounds. The true share with any hit is near 4.3%.

For O=C(c1cc2ccccc2oc1=O)N1CCN(c2ncccn2)CC1 the results were esBAF inh 70*.
Screening CC(c1ccccc1)c1nnc(NC(=O)Nc2ccccc2)s1 (stereo not drawn) returned MITF TRPM1 HTS -11, esBAF inh 8, SMARCA2 act 4, MLL AF4-AF9 inh 2, FGF22 binding 0 and Wnt bcat act 0.
For O=C(NC(=S)N1CCN(C/C=C/c2ccccc2)CC1)c1cccnc1 the results were SMARCA2 act -2, MLL AF4-AF9 inh 2, FGF22 binding 0 and Wnt bcat act -4.
O=C(c1ccco1)N1CCC(c2ccccc2)C1 (stereo not drawn) was read as MITF TRPM1 HTS inconclusive, esBAF inh 54* and SMARCA2 act 2.
Screening Cc1ccc(-c2csc(C(O)c3ccccc3)n2)cc1C (stereo not drawn) returned esBAF inh 53*, SMARCA2 act 0, MLL AF4-AF9 inh -7, FGF22 binding 0 and Wnt bcat act 2.
Screening CCC(=O)N1CC2(CN(Cc3ccc(Cl)cc3)C2)c2c(n(C)c3cc(OC)ccc23)[C@@H]1CO returned MLL AF4-AF9 inh 38* and FGF22 binding 0.
For O=C(Cc1cccnc1)N[C@@H]1CC[C@H](CCNS(=O)(=O)c2ccccc2Cl)O[C@H]1CO the results were esBAF inh 7, MLL AF4-AF9 inh 0 and FGF22 binding 0.
CS(=O)(=O)N1CCN(CCN2C(=O)c3cccc4cccc(c34)C2=O)CC1 was read as MITF TRPM1 HTS 4, SMARCA2 act 0, MLL AF4-AF9 inh -11, FGF22 binding 45* and Wnt bcat act -2.
`Cc1ccnc(NC(=O)CNC(=O)c2cccs2)c1` gave MITF TRPM1 HTS -5, esBAF inh 3, SMARCA2 act -1, MLL AF4-AF9 inh 2, FGF22 binding 0 and Wnt bcat act 29.
Screening CCC[C@@H](CN1CCC[C@H]1CN1C(N)=NC[C@@H]1Cc1ccccc1)N1C[C@@H]([C@H](C)CC)N(CCc2ccc(Cl)c(Cl)c2)C1=N returned MITF TRPM1 HTS 4 and esBAF inh -1.
`COc1ccc(CNCCC(c2ccc(OC)cc2)c2ccccc2OC)cc1` (stereo not drawn) gave MITF TRPM1 HTS -19, esBAF inh -15, SMARCA2 act -3, MLL AF4-AF9 inh 6, FGF22 binding 0 and Wnt bcat act 2.
`O=C(COc1ccc(Cl)cc1)NCc1nnc2c3ccccc3c(-c3ccccc3)nn12` gave MITF TRPM1 HTS 7, esBAF inh -7, SMARCA2 act -3 and Wnt bcat act 6.
For COc1ccc(Cc2c(-c3ccccc3)nc3ccc(Br)cn23)c(C)c1 the results were esBAF inh 61*, SMARCA2 act 2, MLL AF4-AF9 inh 3, FGF22 binding 0 and Wnt bcat act 23.
For CCCNC(=O)N1C[C@H]2[C@@H](c3ccccc31)[C@H](CO)N2C(=O)NCCC the results were esBAF inh -1, MLL AF4-AF9 inh 1 and FGF22 binding -1.
Screening O=C(Nc1nc2ccccc2[nH]1)C1CCCO1 (stereo not drawn) returned MITF TRPM1 HTS 62, esBAF inh inconclusive, SMARCA2 act 7, MLL AF4-AF9 inh 5, FGF22 binding 0 and Wnt bcat act 14.
Screening Nc1nc(=O)c2ccccc2s1 returned MITF TRPM1 HTS -4, SMARCA2 act 5, MLL AF4-AF9 inh -17, FGF22 binding 0 and Wnt bcat act 1.
For COc1ccccc1NC(=O)C1=C(C)NC(=O)NC1c1ccccc1[N+](=O)[O-] (stereo not drawn) the results were MITF TRPM1 HTS -12, SMARCA2 act 3, MLL AF4-AF9 inh -2, FGF22 binding 43* and Wnt bcat act 0.
Screening COc1ccc(C#CC2=CC(=O)CC(C)(C)C2)cc1 returned esBAF inh 45*, SMARCA2 act 1, MLL AF4-AF9 inh 10, FGF22 binding 0 and Wnt bcat act 8.
Screening O=c1oc(CCO)cc2ccc(-c3ccc4[nH]ccc4c3)cc12 returned MITF TRPM1 HTS 117*, esBAF inh 50*, SMARCA2 act 5, MLL AF4-AF9 inh -3, FGF22 binding 1 and Wnt bcat act 43*.
For CO[C@H]1CN(C)C(=O)c2ccc(NC(=O)Cc3ccccc3)cc2OC[C@@H](C)N(C(C)=O)C[C@@H]1C the results were esBAF inh 3, MLL AF4-AF9 inh -2 and FGF22 binding 0.
`Cc1ccc(NC(=S)Nc2ccc(OC(F)F)c(Cl)c2)cc1F` gave MITF TRPM1 HTS 2, SMARCA2 act 2, MLL AF4-AF9 inh 0, FGF22 binding 43* and Wnt bcat act 3.
